Laboratory results as given in PubChem BioAssay (NCI).
About 79,000 compounds went through this panel and 15% of them were active in at least one assay; those are over-represented in the sample as a whole. Activity calls are given as the source filed them. Cut-off read from the data, not from the text of the source: active = growth inhibition above about 70%; inactive = the rest.

Experiments:
[1] = NCI Yeast Anticancer Drug Screen. Data for the rad52 strain (AID 147);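 note: 0% = growth of vehicle-treated control cultures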; conditions: S. cerevisiae rad52 mutant growth inhibition, active compounds read high
In short: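 DNA repair-defective yeast; compound exposure; growth scored against vehicle controls.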

[2] = NCI Yeast Anticancer Drug Screen. Data for the wt1 strain (AID 149);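 note: 0% = growth of vehicle-treated wt1 cultures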; conditions: S. cerevisiae wt1 strain (SPY 50644) growth inhibition, active compounds read high
In short: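 Growth inhibition read against vehicle controls after compound exposure of the wt1 yeast strain.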

[3] = NCI Yeast Anticancer Drug Screen. Data for the rad50EPP+ strain (AID 151);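 note: 0% = growth of vehicle-treated control cultures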; conditions: S. cerevisiae rad50 mutant strain, active compounds read high
In short: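 rad50EPP+ yeast treated with test compounds. Readout: growth vs vehicle control.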

[4] = NCI Yeast Anticancer Drug Screen. Data for the mgt1 strain (AID 153); conditions: S. cerevisiae mgt1 mutant growth inhibition, active compounds read high
In short: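 Growth inhibition relative to vehicle controls was scored for the mgt1 yeast strain after compound exposure.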

[5] = NCI Yeast Anticancer Drug Screen. Data for the rad50 strain (AID 155);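 note: 0% = growth of vehicle-only cultures of the same strain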; conditions: S. cerevisiae rad50 strain growth inhibition, active compounds read high
In short: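 Readout: growth inhibition relative to vehicle-treated cultures. Compound exposure was carried out in a genetically defined yeast strain deficient in DNA damage repair.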

[6] = NCI Yeast Anticancer Drug Screen. Data for the mec2-1 strain (AID 157); conditions: S. cerevisiae mec2-1 strain, active compounds read high
In short: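 Growth inhibition is read against vehicle-treated controls after compound exposure of the mec2-1 yeast strain, which is defective in DNA damage repair or cell cycle control.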

[7] = NCI Yeast Anticancer Drug Screen. Data for the rad14 strain (AID 159);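 note: 0% = growth of vehicle-treated control cultures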; conditions: S. cerevisiae rad14 strain growth inhibition, active compounds read high
In short: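 Growth inhibition vs vehicle controls; genetically altered yeast strain (DNA damage repair defect) treated with test compounds.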

[8] = NCI Yeast Anticancer Drug Screen. Data for the sgs1 mgt1 strain (AID 161);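 note: 0% = growth of cultures given vehicle only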; conditions: S. cerevisiae sgs1 mgt1 strain, active compounds read high
In short: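 This yeast growth screen uses a strain with defined DNA-repair lesions; compound-treated growth is compared with vehicle-treated growth.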

[9] = NCI Yeast Anticancer Drug Screen. Data for the cln2 rad14 strain (AID 165);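 note: 0% = growth equal to vehicle treated cultures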; conditions: S. cerevisiae cln2 rad14 strain, active compounds read high
In short: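 Growth inhibition, relative to vehicle-treated controls, is the read-out. The test organism is a yeast strain with defined genetic alterations, cln2 rad14.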

[10] = NCI Yeast Anticancer Drug Screen. Data for the bub3 strain (AID 167); conditions: S. cerevisiae bub3 mutant strain, active compounds read high
In short: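 Readout: yeast growth inhibition, expressed relative to vehicle-only wells. The test organism is a mutant strain from a panel with lesions in DNA repair or checkpoint genes.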

[11] = NCI Yeast Anticancer Drug Screen. Data for the wt2 strain (AID 169);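 note: 0% = growth of vehicle-treated yeast cultures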; conditions: S. cerevisiae wt2 strain growth inhibition, active compounds read high
In short: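 Compound exposure of yeast; growth compared with vehicle controls; inhibition reported.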

[12] = NCI Yeast Anticancer Drug Screen. Data for the mlh1 strain (AID 171);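 note: 0% = growth of vehicle-treated control cultures of the same strain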; conditions: S. cerevisiae mlh1 strain growth inhibition, active compounds read high
In short: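 Compounds are applied to a genetically altered yeast strain, and its growth is compared with that of vehicle-treated cultures to give percent inhibition.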

[13] = NCI Yeast Anticancer Drug Screen. Data for the sgs1 strain (AID 173);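 note: 0% = growth of vehicle-only control cultures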; conditions: S. cerevisiae sgs1 mutant, active compounds read high
In short: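 Compounds applied to genetically altered yeast; growth compared with vehicle-treated cultures to give % inhibition.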

[14] = NCI Yeast Anticancer Drug Screen. Data for the mlh1 rad18 strain (AID 175); conditions: S. cerevisiae mlh1 rad18 strain growth inhibition, active compounds read high
In short: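 Cells of a genetically altered yeast strain, deficient in DNA damage repair, were treated with compound. Their growth was then compared with that of vehicle-treated cultures to give inhibition.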

[15] = NCI Yeast Anticancer Drug Screen. Data for the CLN2oe strain (AID 163);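 note: 0% = growth of vehicle-only control cultures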; conditions: S. cerevisiae CLN2oe strain, active compounds read high
In short: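 Compound-treated yeast; growth vs vehicle ctrl = % inhibition. Genetically altered strain (cell-cycle control).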

[16] = NCI Yeast Anticancer Drug Screen. Data for the rad18 strain (AID 177); conditions: S. cerevisiae rad18 mutant growth inhibition, active compounds read high
In short: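 Compounds are applied to a repair-deficient yeast strain, and growth is compared with that of vehicle-treated cultures to give percent inhibition.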

[17] = at 5.0 µM (retest, dose inferred, filed as 0.5)
[18] = at 50.0 µM (retest, dose inferred, filed as 5.0)

Measured: growth inhibition

COc1cc2c(cc1C[N+](C)(C)CSc1ccccc1)-c1ccccc1CC2
inactive: [1]; at 1.2 µM -12% | [1]; at 3.7 µM -8% | [2]; at 1.2 µM -17% | [2]; at 3.7 µM -14% | [2]; at 11.0 µM 29% | [3]; at 1.2 µM 3% | [3]; at 3.7 µM 20% | [3]; at 11.0 µM 19% | [3]; at 33.0 µM 20% | [3]; at 100.0 µM 43% | [4]; at 1.2 µM 7% | [4]; at 3.7 µM 15% | [4]; at 11.0 µM 30% | [5]; at 1.2 µM -7% | [5]; at 3.7 µM 8% | [5]; [17] 11% | [6]; at 1.2 µM -6% | [6]; at 3.7 µM 6% | [6]; [17] 3% | [7]; at 1.2 µM -12% | [7]; at 3.7 µM -10% | [7]; at 11.0 µM 64% | [8]; [17] -1% | [9]; [17] -3% | [10]; at 1.2 µM 17% | [10]; at 3.7 µM -4% | [10]; [17] 1% | [11]; at 1.2 µM 13% | [11]; at 3.7 µM 21% | [12]; at 1.2 µM 6% | [12]; at 3.7 µM 16% | [12]; at 11.0 µM 35% | [13]; at 1.2 µM 2% | [13]; at 3.7 µM 8% | [13]; at 11.0 µM 36% | [14]; [17] -5%
active: [1]; at 11.0 µM 79% | [1]; at 33.0 µM 99% | [1]; at 100.0 µM 99% | [2]; at 33.0 µM 98% | [2]; at 100.0 µM 98% | [4]; at 33.0 µM 98% | [4]; at 100.0 µM 99% | [5]; at 11.0 µM 76% | [5]; at 33.0 µM 98% | [5]; [18] 98% | [5]; at 50.0 µM 99% | [5]; at 100.0 µM 99% | [6]; at 11.0 µM 80% | [6]; at 33.0 µM 98% | [6]; [18] 99% | [6]; at 50.0 µM 99.3% | [6]; at 100.0 µM 96% | [7]; at 33.0 µM 98% | [7]; at 100.0 µM 98% | [8]; [18] 99% | [8]; at 50.0 µM 99.2% | [9]; [18] 99% | [9]; at 50.0 µM 99.3% | [10]; at 11.0 µM 78% | [10]; at 33.0 µM 98% | [10]; [18] 98% | [10]; at 50.0 µM 99.5% | [10]; at 100.0 µM 99% | [11]; at 11.0 µM 96% | [11]; at 33.0 µM 98% | [11]; at 100.0 µM 99% | [12]; at 33.0 µM 98% | [12]; at 100.0 µM 98% | [13]; at 33.0 µM 97% | [13]; at 100.0 µM 99% | [14]; [18] 99% | [14]; at 50.0 µM 99.3%

Cc1cc(C(C)(C)CC(C)(C)C)cc(O)c1O
inactive: [1]; at 1.2 µM 12% | [1]; at 3.7 µM 34% | [2]; at 1.2 µM -19% | [2]; at 3.7 µM 9% | [3]; at 1.2 µM 44% | [3]; at 3.7 µM 69% | [4]; at 1.2 µM 23% | [4]; at 3.7 µM 40% | [5]; at 1.2 µM -7% | [5]; at 3.7 µM 12% | [5]; at 11.0 µM 69% | [6]; at 1.2 µM 29% | [6]; at 3.7 µM 37% | [7]; at 1.2 µM -7% | [7]; at 3.7 µM 9% | [8]; [17] 4% | [15]; at 1.2 µM 2% | [15]; at 3.7 µM 35% | [9]; [17] 37% | [10]; at 1.2 µM 1% | [10]; at 3.7 µM 19% | [10]; [17] 21% | [11]; at 1.2 µM 2% | [11]; at 3.7 µM 27% | [11]; at 100.0 µM 54% | [12]; at 1.2 µM 6% | [12]; at 3.7 µM 20% | [13]; at 1.2 µM 14% | [13]; at 3.7 µM 35% | [16]; at 1.2 µM 5% | [16]; at 3.7 µM 23%
active: [1]; at 11.0 µM 77% | [1]; at 33.0 µM 96% | [1]; at 100.0 µM 98% | [2]; at 11.0 µM 70% | [2]; at 33.0 µM 94% | [2]; at 100.0 µM 98% | [3]; at 11.0 µM 79% | [3]; at 33.0 µM 83% | [3]; at 100.0 µM 88% | [4]; at 11.0 µM 87% | [4]; at 33.0 µM 97% | [4]; at 100.0 µM 98% | [5]; [17] 95% | [5]; at 33.0 µM 93% | [5]; [18] 99% | [5]; at 50.0 µM 92% | [5]; at 100.0 µM 97% | [6]; [17] 97% | [6]; at 11.0 µM 72% | [6]; at 33.0 µM 95% | [6]; [18] 100% | [6]; at 50.0 µM 91.9% | [6]; at 100.0 µM 99% | [7]; at 11.0 µM 80% | [7]; at 33.0 µM 93% | [7]; at 100.0 µM 97% | [8]; [18] 97% | [15]; at 11.0 µM 81% | [15]; at 33.0 µM 97% | [15]; at 100.0 µM 98% | [9]; [18] 95% | [10]; at 11.0 µM 74% | [10]; at 33.0 µM 97% | [10]; [18] 99% | [10]; at 100.0 µM 98% | [11]; at 11.0 µM 71% | [11]; at 33.0 µM 89% | [12]; at 11.0 µM 85% | [12]; at 33.0 µM 88% | [12]; at 100.0 µM 99% | [13]; at 11.0 µM 82% | [13]; at 33.0 µM 92% | [13]; at 100.0 µM 97% | [14]; [17] 83% | [14]; [18] 100% | [14]; at 50.0 µM 92% | [16]; at 11.0 µM 88% | [16]; at 33.0 µM 96% | [16]; at 100.0 µM 98%
